Results on ten compounds are retold here after PubChem BioAssay.

Assay [1] in a line: HepG2 liver cancer cell viability effects, profiling panel, resazurin fluorescence, 24 h, PK04 Diversity Set (AID 1172). The settings on record: higher = more signal. In general terms: The colour change of resazurin is a common sign of viable cells or microbes.
Assay [2] in a line: basal S. cerevisiae growth modulation, no modifier, primary screen, OD600, strain BY4716, 24 h, basal condition (AID 1173). The settings on record: OD600, 24 h, higher = more signal, called active from +8 up or from −8 down.
Assay [3] can be described thus: MM1S myeloma cell viability, profiling panel, resazurin fluorescence, basal, 24 h, PK04 Diversity Set (AID 1174).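 Further: MM1S multiple myeloma cell line.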 The settings on record: higher = more signal, called active from +8 up or from −8 down.
In assay [4] the target is Dihydroorotate dehydrogenase (quinone), mitochondrial (Plasmodium falciparum (isolate 3D7)) (UniProt Q08210). Briefly: PfDHODH enzyme inhibitors, primary screen, biochemical, C-terminal His tag, absorbance 600 nm (AID 1175).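 Further: recombinant parasite enzyme with a five histidine tag at its C terminus.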 As to conditions: DCIP absorbance 600 nm, higher = more signal, called active from +8 up or from −8 down.
Sequence of Dihydroorotate dehydrogenase (quinone), mitochondrial (Plasmodium falciparum (isolate 3D7)) (Q08210 whole entry, looked up): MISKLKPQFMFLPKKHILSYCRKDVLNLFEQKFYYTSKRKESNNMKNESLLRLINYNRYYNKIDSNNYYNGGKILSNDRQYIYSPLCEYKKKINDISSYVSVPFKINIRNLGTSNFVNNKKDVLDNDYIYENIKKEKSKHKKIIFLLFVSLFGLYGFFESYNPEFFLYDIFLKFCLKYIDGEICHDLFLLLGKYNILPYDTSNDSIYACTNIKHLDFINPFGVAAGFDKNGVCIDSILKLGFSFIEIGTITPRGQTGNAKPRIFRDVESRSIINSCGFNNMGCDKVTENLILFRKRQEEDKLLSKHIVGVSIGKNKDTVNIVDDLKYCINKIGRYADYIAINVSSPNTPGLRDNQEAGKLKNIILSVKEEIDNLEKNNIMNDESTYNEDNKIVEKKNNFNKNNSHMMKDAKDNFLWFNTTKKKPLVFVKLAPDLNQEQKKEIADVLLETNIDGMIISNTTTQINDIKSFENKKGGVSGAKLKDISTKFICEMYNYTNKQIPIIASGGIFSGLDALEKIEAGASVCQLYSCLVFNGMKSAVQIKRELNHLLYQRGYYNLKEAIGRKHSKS
Assay [5] in a line: P. aeruginosa biofilm formation inhibitors, primary screen, strain PAO1, LB-PBS medium, absorbance 600 nm (AID 1176). The settings on record: P. aeruginosa PAO1 growth/biofilm, A600, 12 h; higher = more signal.
A short description of assay [6]: S. cerevisiae RM11-1a growth modifiers, primary screen, strain RM11-1a, OD600, basal, 24 h (AID 1177).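 Further: cultures grown under basal conditions with no added stressor.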 As to conditions: OD600, 24 h, higher = more signal, called active from +8 up or from −8 down.
The nature of assay [7]: E. coli acrAB mutant growth effects, primary screen, E. coli filamentation inducers, strain DRC39, OD650, 24 h (AID 1178).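 Further: growth measured as culture turbidity by optical density at 650 nm.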 The settings on record: higher = more signal, called active from +8 up or from −8 down.
A short description of assay [8]: E. coli acrAB mutant growth effects, primary screen, E. coli filamentation inducers, strain DRC39, OD650, 48 h (AID 1179).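 Further: screen aims at cell division blockers that make cells filament.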 The settings on record: E. coli DRC39 delta-acrAB growth, higher = more signal, called active from +8 up or from −8 down.
The nature of assay [9]: RPMI8226 myeloma cell viability, profiling panel, resazurin fluorescence, basal, 24 h, PK04 Diversity Set (AID 1180).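 Further: RPMI8826 multiple myeloma cell line at 5000 cells per well.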 The settings on record: higher = more signal.
The target of assay [10] is E3 ubiquitin-protein ligase XIAP (Homo sapiens) (UniProt P98170). Briefly: XIAP binders, primary screen, biophysical, small-molecule microarray, fluorescence 635 nm (AID 1181).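 Further: score merges 667 nm emission and signal to noise over triplicate slides.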 The settings on record: small-molecule microarray binding, higher = more signal.
Sequence of E3 ubiquitin-protein ligase XIAP (Homo sapiens) (P98170 whole entry, looked up): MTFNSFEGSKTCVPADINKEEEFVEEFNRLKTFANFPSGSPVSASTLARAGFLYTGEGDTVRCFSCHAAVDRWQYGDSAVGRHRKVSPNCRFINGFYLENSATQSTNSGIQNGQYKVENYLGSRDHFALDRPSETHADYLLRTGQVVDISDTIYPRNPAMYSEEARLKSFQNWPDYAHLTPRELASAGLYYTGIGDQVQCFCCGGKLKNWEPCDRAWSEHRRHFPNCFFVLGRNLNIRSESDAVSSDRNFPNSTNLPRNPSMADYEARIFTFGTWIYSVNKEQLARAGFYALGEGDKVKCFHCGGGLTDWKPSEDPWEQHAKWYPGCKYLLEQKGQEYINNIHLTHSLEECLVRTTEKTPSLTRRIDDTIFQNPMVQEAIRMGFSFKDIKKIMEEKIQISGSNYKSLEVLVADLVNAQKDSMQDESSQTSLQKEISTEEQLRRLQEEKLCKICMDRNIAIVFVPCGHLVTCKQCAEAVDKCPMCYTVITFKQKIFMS
Assay [11] concerns XIP peptide (Xip251-270) binding. Briefly: small-molecule binders of XIP peptide, primary screen, biochemical, small-molecule microarray, fluorescence 635/667 nm, 0.1 µg/mL protein (AID 1182). As to conditions: fluorescent protein binding, 635 nm, higher = more signal, called active from +8 up or from −8 down.
Another assay has as its system XIP peptide (Xip251-270). Description: small-molecule binders of XIP peptide, primary screen, biochemical, small-molecule microarray, fluorescence 635/667 nm, 0.5 µg/mL protein (AID 1183). The settings on record: small-molecule microarray binding, fluorescence 635 nm; higher = more signal.
Assay [12] can be described thus: Plasmodium falciparum growth inhibition, primary screen, strain 3D7, DAPI fluorescence, 100 nL (AID 1184).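 Further: parasites grown inside human red blood cells in medium with human serum.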 As to conditions: P. falciparum 3D7 growth, 3 d, higher = more signal.
In assay [13] the target is Homeobox protein Hox-A13 (Mus musculus) (UniProt Q62424). Briefly: inhibitors of HoxA13-DNA binding, primary screen, biochemical, fluorescence polarization, labeled oligonucleotide (AID 1185). The settings on record: 15 min, higher = more signal, called active from +8 up or from −8 down. For orientation: In fluorescence polarisation assays a small probe gives low polarisation when free and higher when bound to something large.
Sequence of Homeobox protein Hox-A13 (Mus musculus) (Q62424 whole entry, looked up): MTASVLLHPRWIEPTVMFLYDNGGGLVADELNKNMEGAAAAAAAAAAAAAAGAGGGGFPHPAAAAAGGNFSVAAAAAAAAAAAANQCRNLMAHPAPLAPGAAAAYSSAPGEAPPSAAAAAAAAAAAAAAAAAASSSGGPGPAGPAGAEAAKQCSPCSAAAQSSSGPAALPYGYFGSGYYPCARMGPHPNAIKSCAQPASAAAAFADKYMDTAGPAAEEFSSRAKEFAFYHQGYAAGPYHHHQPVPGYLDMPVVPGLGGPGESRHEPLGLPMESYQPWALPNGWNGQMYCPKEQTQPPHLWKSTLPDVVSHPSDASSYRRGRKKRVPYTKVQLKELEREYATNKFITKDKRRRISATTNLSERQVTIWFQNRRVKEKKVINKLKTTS

A short description of assay [14]: inhibitors of hydroxyurea-induced Chk1 phosphorylation, primary screen, imaging, HeLa, phospho-Chk1 antibody, percent positive cells (AID 1186). As to conditions: hydroxyurea-induced phospho-Chk1 immunofluorescence imaging, higher = more signal.
A short description of assay [15]: inhibitors of hydroxyurea-induced Chk1 phosphorylation, primary screen, imaging, HeLa, phospho-Chk1 nuclear intensity (AID 1187). As to conditions: hydroxyurea-induced phospho-Chk1 immunofluorescence imaging, higher = more signal.

Active and inactive are the calls of the source. Unless noted, how the calls were made is not given here.

Consider `COC(=O)[C@@]1(Cc2ccc(OC)cc2)[C@H]2c3cc(C(=O)N4CCCC4)n(CCO)c3C[C@H]2CN1C(=O)c1ccccc1`, for which the z-score in [1] was -1.39; in assay [2], 0.91 (inactive); in assay [3] it was -2.2 (inactive); in assay [5], 0.632 (inactive); in assay [6] it was 0.941 (inactive); in assay [7], -0.614 (inactive). Further, the z-score is -1.21 (inactive) in assay [8]; -0.861 in [9]; -1.72 in [12]; -5.06 (inactive) in assay [13]; 1.33 (inactive) in assay [14]; 0.404 (inactive) in assay [15]. For the same compound, the composite z-score in assay [4] is -0.203 (inactive); in assay [10], 0.311; in [11], 0.675 (inactive); in the assay with XIP peptide (Xip251-270) it was 0.643.
For the compound `CN1C(=O)C2C=CC(C(O)c3cccn3C)N(Nc3ccc([N+](=O)[O-])cc3[N+](=O)[O-])C2C1=O` (stereo not given), the z-score was -0.929 in assay [1]; 1.1 (inactive) in assay [2]; -1.76 (inactive) in assay [3]; 0.667 (inactive) in [5]; 0.407 (inactive) in assay [6]; -0.314 (inactive) in [7]. The z-score was -0.119 (inactive) in assay [8]; -1.34 in [9]; 0.69 in [12]; -5.85 (inactive) in assay [13]; 0.769 (inactive) in assay [14]; 0.127 (inactive) in assay [15]. Further, the composite z-score in [4] was -0.145 (inactive); in assay [10] it was -0.354; in assay [11], -0.438 (inactive); with XIP peptide (Xip251-270), -0.564.
On to `CO[C@H]1O[C@H](CO)[C@@H](OC(=O)Nc2ccccc2)[C@H](OC(=O)c2cc3ccccc3[nH]2)[C@H]1OC(=O)c1cc2ccccc2[nH]1`, for which the z-score in [1] was -1.09; in [2] it was -0.388 (inactive); in [3], -1.59 (inactive); in assay [5] it was 0.125 (inactive); in assay [6], -0.643 (inactive); in [7] it was 1.54 (inactive). Further, the z-score is 1.45 (inactive) in assay [8]; -1.64 in [9]; -1.83 in assay [12]; -4.4 (inactive) in assay [13]; -0.389 (inactive) in [14]; -0.562 (inactive) in [15]. Also, the composite z-score in assay [4] was -0.49 (inactive); in assay [10], 0.246; in assay [11], 2.41 (inactive); in the assay on XIP peptide (Xip251-270), 0.783.
Consider `CCOC(=O)C1=CC[C@@H](c2ccccc2)N(S(=O)(=O)c2ccc(C)cc2)[C@H]1c1ccccc1`, for which the z-score in [1] is -0.356; in assay [2], 1.92 (inactive); in [3], -0.564 (inactive); in [5], 0.85 (inactive); in assay [6] it was 1.75 (inactive); in [7] it was -0.544 (inactive). Also, the z-score is -0.244 (inactive) in [8]; -1.33 in [9]; -1.67 in [12]; 0.268 (inactive) in [13]; 0.339 (inactive) in assay [14]; -1.24 (inactive) in assay [15]. In addition, the composite z-score in assay [4] was 1.03 (inactive); in assay [10], 0.0512; in [11], 0.267 (inactive); in the assay on XIP peptide (Xip251-270) it was 0.528.
Regarding `Cc1ccc(S[C@]2(C(=O)O)CC(=O)N(C3CCCCC3)[C@@H]2c2ccc(CO)cc2I)cc1`, the z-score in assay [1] was 0.465; in [2] it was -1.67 (inactive); in [3], -0.353 (inactive); in assay [5], -0.137 (inactive); in [6], -0.92 (inactive); in assay [7] it was 0.475 (inactive). For the same compound, the z-score was 0.0129 (inactive) in assay [8]; -0.74 in assay [9]; -0.348 in [12]; -5.25 (inactive) in assay [13]; 0.542 (inactive) in [14]; 0.675 (inactive) in [15]. In addition, the composite z-score in assay [4] is -0.664 (inactive); in assay [10], -0.0525; in assay [11], 2.84 (inactive); in the assay with XIP peptide (Xip251-270) it was 0.526.
For `C=CCN1C(=O)[C@]2(CCS(=O)(=O)c3ccccc3)N=C(c3ccc(OCCCO)cc3)O[C@@H]2c2ccccc21`, the z-score in assay [1] was -0.735; in assay [2], 0.383 (inactive); in assay [3] it was -1.36 (inactive); in assay [5], 0.218 (inactive); in [6], 0.742 (inactive); in [7], 0.7 (inactive). The z-score in assay [8] is 0.916 (inactive); in assay [9] it was -1.96; in [12], -2.33; in assay [13], -2.55 (inactive); in [14], -0.419 (inactive); in assay [15], -0.216 (inactive). Besides, the composite z-score was -0.756 (inactive) in assay [4], 0.0738 in assay [10], 0.0088 (inactive) in assay [11] and 0.804 in the assay on XIP peptide (Xip251-270).
Consider `O=C(C1N=C(c2ccc(OCCCO)cc2)N(c2ccccc2)O1)N1CCCCC1` (stereo not given), for which the z-score in [1] was 0.377; in assay [2] it was -0.769 (inactive); in assay [3], 1.15 (inactive); in [5], -1.35 (inactive); in assay [6], -0.587 (inactive); in assay [7] it was 0.457 (inactive). Besides, the z-score in [8] is 0.15 (inactive); in assay [9] it was 0.188; in [12], -0.603; in [13] it was -3.7 (inactive); in [14], -0.216 (inactive); in assay [15], 0.153 (inactive). The composite z-score in [4] was -0.152 (inactive); in assay [10], 0.0761; in assay [11] it was 2.64 (inactive); in the assay with XIP peptide (Xip251-270) it was 0.814.
For the compound `CCCCC(O)C1C=CC2C(=O)N(C)C(=O)C2N1N(c1ccccc1)c1ccccc1` (stereo not given), the z-score in assay [1] is -0.682; in [2], 0.512 (inactive); in assay [3], -1.65 (inactive); in assay [5], 1.26 (inactive); in [6] it was 0.46 (inactive); in assay [7] it was -0.447 (inactive). Besides, the z-score in assay [8] was -0.251 (inactive); in [9] it was -1.05; in [12], 1.01; in assay [13], -4.42 (inactive); in [14] it was -0.0768 (inactive); in assay [15] it was -0.691 (inactive). Further, the composite z-score in assay [4] was -0.226 (inactive); in assay [10] it was 0.001; in assay [11] it was 0.289 (inactive); in the assay on XIP peptide (Xip251-270), 0.771.
As for `NC(=O)[C@H]1[C@@H]2C(=O)O[C@@H](c3ccccc3)[C@@H](c3ccccc3)N2[C@@H](c2ccc(OCCO)cc2)[C@]12C(=O)Nc1ccc(C#CCCO)cc12`, the z-score in assay [1] was -0.0423; in [2], 0.704 (inactive); in assay [3], -0.245 (inactive); in assay [5], 0.35 (inactive); in [6], 1.78 (inactive); in assay [7] it was -0.0157 (inactive). Further, the z-score was 0.0992 (inactive) in assay [8]; -0.169 in [9]; 0.358 in [12]; -4.68 (inactive) in assay [13]; -0.317 (inactive) in assay [14]; -0.838 (inactive) in [15]. The composite z-score in [4] was -0.624 (inactive); in assay [10], -0.0884; in [11] it was 0.32 (inactive); in the assay on XIP peptide (Xip251-270) it was 0.357.
In the case of `CCOC(=O)C[C@H]1[C@H](OC(=O)c2ccc(C(=O)c3ccccc3)cc2)[C@@H](NC(=O)CC(C)C)c2cc(OCCCO)ccc2N1C(=O)c1ccccc1`, the z-score is -0.358 in [1]; 0.325 (inactive) in assay [2]; 0.0303 (inactive) in [3]; 0.714 (inactive) in assay [5]; -0.0649 (inactive) in assay [6]; -0.794 (inactive) in assay [7]. For the same compound, the z-score in assay [8] is -0.717 (inactive); in assay [9], -0.281; in assay [12], 1.38; in assay [13], -3.51 (inactive); in assay [14] it was 0.309 (inactive); in assay [15] it was -0.0385 (inactive). In addition, the composite z-score was -0.235 (inactive) in assay [4], -0.0773 in assay [10], 0.786 (inactive) in [11] and 0.671 in the assay on XIP peptide (Xip251-270).
